A short description of test [1]: compound effects on lung adenocarcinoma cell viability – A549, calcein-AM fluorescence, 48 h, basal, profiling panel (AID 1162). Further: test concentration not given here. The note with it: higher = more signal.
A short description of test [2]: compound effects on differentiated 3T3-L1 adipocyte viability – cell-based, 3T3-L1 adipocytes, calcein-AM fluorescence, 48 h, basal, profiling panel (AID 1163). Further: test concentration not given here. The note with it: 3T3-L1 adipocytes viability, higher = more signal.
Test [3] in a line: compound effects on hepatocellular carcinoma cell viability – HepG2, calcein-AM fluorescence, 48 h, basal, profiling panel (AID 1164). Further: test concentration not given here. The following applies: higher = more signal.
Test [4] is described as follows: compound effects on multiple myeloma cell viability – MM1S, calcein-AM fluorescence, 48 h, basal, profiling panel (AID 1165).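 Further: viability of MM1S multiple myeloma cells under basal unstimulated conditions; test concentration not given here.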 The following applies: higher = more signal.
Test [5] in a line: calcein-AM signal in unstimulated myeloma cells – cell-based, calcein-AM fluorescence, 48 h, PK04 Diversity Set, profiling panel (AID 1166).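 Further: cells grown under basal conditions without added stimulus; test concentration not given here.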 The note with it: RPMI8226 myeloma viability, higher = more signal.
Test [6] is described as follows: JC-1 mitochondrial signal, unstimulated HepG2 cells – cell-based, JC-1 fluorescence, 24 h, 100 nL compound, profiling panel (AID 1167). Further: test concentration not given here. The following applies: HepG2 mitochondrial potential, higher = more signal.
A short description of test [7]: JC-1 mitochondrial signal, unstimulated adipocytes – cell-based, JC-1 fluorescence, 3T3-L1 adipocytes, 24 h, 100 nL compound, profiling panel (AID 1168). Further: test concentration not given here. The note with it: JC-1 mitochondrial fluorescence, higher = more signal, called active from +8 up or from −8 down.
A short description of test [8]: JC-1 mitochondrial signal, unstimulated myeloma cells – cell-based, JC-1 fluorescence, RPMI8226, 24 h, 100 nL compound, profiling panel (AID 1169). Further: test concentration not given here. The note with it: JC-1 mitochondrial potential fluorescence, higher = more signal.
Test [9] in a line: JC-1 mitochondrial signal, unstimulated MM1S myeloma – cell-based, JC-1 fluorescence, 24 h, 100 nL compound, profiling panel (AID 1170). Further: test concentration not given here. The following applies: MM1S mitochondrial potential, higher = more signal.
Test [10] in a line: resazurin metabolic signal in A549 cells – cell-based, resazurin fluorescence, 24 h, PK04 Diversity Set, profiling panel (AID 1171). Further: test concentration not given here. The note with it: A549 viability, higher = more signal, called active from +8 up or from −8 down.
The nature of test [11]: resazurin metabolic signal in HepG2 cells – cell-based, resazurin fluorescence, 24 h, PK04 Diversity Set, profiling panel (AID 1172). Further: test concentration not given here. The following applies: HepG2 viability, higher = more signal.
Test [12] can be described thus: budding yeast growth changes without added modifier – OD600, strain BY4716, 24 h, basal condition, primary screen (AID 1173). The note with it: S. cerevisiae BY4716 growth, OD600, 24 h; higher = more signal, called active from +8 up or from −8 down.
A short description of test [13]: viability profiling in MM1S myeloma cells – cell-based, resazurin fluorescence, basal, 24 h, PK04 Diversity Set, profiling panel (AID 1174). Further: test concentration not given here. The following applies: higher = more signal, called active from +8 up or from −8 down.
Test [14] addresses Dihydroorotate dehydrogenase (quinone), mitochondrial (Plasmodium falciparum (isolate 3D7)) (UniProt Q08210). As to the kind of experiment: inhibition of P. falciparum DHODH – biochemical, C-terminal His tag, absorbance 600 nm, primary screen (AID 1175).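 Further: recombinant parasite enzyme with a five histidine tag at its C terminus; test concentration not given here.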 The note with it: PfDHODH enzyme, DCIP absorbance 600 nm; higher = more signal, called active from +8 up or from −8 down.
The nature of test [15]: inhibition of PAO1 biofilm formation – strain PAO1, LB-PBS medium, absorbance 600 nm, primary screen (AID 1176). Further: test concentration not given here. The following applies: P. aeruginosa PAO1 growth/biofilm, A600, 12 h; higher = more signal.
A short description of test [16]: growth modulation of vineyard yeast isolate – strain RM11-1a, OD600, basal, 24 h, primary screen (AID 1177).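 Further: cultures grown under basal conditions with no added stressor; test concentration not given here.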 The note with it: S. cerevisiae RM11-1a growth, OD600, 24 h; higher = more signal, called active from +8 up or from −8 down.
A short description of test [17]: growth of efflux-deficient E. coli DRC39 – strain DRC39, OD650, 24 h, E. coli filamentation inducers, primary screen (AID 1178).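 Further: growth measured as culture turbidity by optical density at 650 nm; test concentration not given here.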 The note with it: E. coli DRC39 acrAB, higher = more signal, called active from +8 up or from −8 down.
Test [18] is described as follows: growth of efflux-deficient E. coli DRC39 – strain DRC39, OD650, 48 h, E. coli filamentation inducers, primary screen (AID 1179).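 Further: screen aims at cell division blockers that make cells filament.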 The note with it: E. coli DRC39 delta-acrAB growth, higher = more signal, called active from +8 up or from −8 down.
Test [19] can be described thus: viability profiling in RPMI8226 myeloma cells – cell-based, resazurin fluorescence, basal, 24 h, PK04 Diversity Set, profiling panel (AID 1180).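 Further: RPMI8826 multiple myeloma cell line at 5000 cells per well; test concentration not given here.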 The following applies: higher = more signal.
For test [20], the target named is E3 ubiquitin-protein ligase XIAP (Homo sapiens) (UniProt P98170). As to the kind of experiment: small molecules binding XIAP protein – biophysical, small-molecule microarray, fluorescence 635 nm, primary screen (AID 1181).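 Further: score merges 667 nm emission and signal to noise over triplicate slides.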 The following applies: higher = more signal.
Sequence of E3 ubiquitin-protein ligase XIAP (Homo sapiens) (P98170 whole entry, looked up): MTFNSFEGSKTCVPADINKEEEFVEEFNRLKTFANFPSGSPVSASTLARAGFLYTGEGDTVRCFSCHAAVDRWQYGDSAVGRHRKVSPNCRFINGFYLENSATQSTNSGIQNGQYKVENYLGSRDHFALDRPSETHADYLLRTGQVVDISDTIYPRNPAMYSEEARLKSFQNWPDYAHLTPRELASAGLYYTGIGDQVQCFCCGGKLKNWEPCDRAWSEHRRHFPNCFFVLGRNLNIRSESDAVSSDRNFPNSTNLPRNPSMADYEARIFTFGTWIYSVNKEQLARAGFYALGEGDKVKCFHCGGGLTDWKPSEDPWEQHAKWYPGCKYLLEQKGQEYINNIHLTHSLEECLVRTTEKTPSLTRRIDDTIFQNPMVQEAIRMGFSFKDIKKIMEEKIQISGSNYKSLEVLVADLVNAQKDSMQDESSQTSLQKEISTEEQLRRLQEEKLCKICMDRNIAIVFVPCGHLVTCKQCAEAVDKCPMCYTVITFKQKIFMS

Active and inactive are the calls of the source. Unless noted, how the calls were made is not given here.

Sequence of Dihydroorotate dehydrogenase (quinone), mitochondrial (Plasmodium falciparum (isolate 3D7)) (Q08210 whole entry, looked up): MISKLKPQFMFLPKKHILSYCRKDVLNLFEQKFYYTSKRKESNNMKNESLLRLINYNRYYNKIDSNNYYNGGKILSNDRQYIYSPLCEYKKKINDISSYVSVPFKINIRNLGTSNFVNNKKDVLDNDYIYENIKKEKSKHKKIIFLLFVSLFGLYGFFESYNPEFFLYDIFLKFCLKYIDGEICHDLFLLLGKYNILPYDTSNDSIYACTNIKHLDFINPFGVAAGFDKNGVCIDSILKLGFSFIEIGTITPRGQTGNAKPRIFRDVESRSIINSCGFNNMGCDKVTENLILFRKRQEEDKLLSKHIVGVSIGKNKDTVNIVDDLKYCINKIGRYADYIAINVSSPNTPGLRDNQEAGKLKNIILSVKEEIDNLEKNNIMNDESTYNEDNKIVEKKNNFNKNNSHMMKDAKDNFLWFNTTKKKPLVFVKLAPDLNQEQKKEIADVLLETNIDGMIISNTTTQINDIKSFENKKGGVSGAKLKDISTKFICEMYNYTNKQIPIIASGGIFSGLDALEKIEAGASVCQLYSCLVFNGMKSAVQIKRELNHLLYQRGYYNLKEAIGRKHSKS

As for `COC(=O)[C@H](C)NC(=O)CCC1CC(OC(=O)NCc2ccc3c(c2)OCO3)CC2(CCCC(COC(=O)NCCc3ccc(Cl)cc3)O2)O1` (stereo not given in full), the z-score was -0.508 in [1]; 0.38 in test [2]; -0.796 in [3]; -0.99 in test [4]; -1.27 in [5]; 0.718 in [6]. The z-score is -0.527 (inactive) in test [7]; -0.342 in test [8]; -0.864 in test [9]; 1.02 (inactive) in test [10]; 0.388 in [11]; 0.515 (inactive) in [12]. Besides, the z-score in test [13] was -0.682 (inactive); in [15], -0.965 (inactive); in [16], 0.88 (inactive); in test [17], 0.616 (inactive); in test [18], -0.729 (inactive); in test [19] it was 0.0968. For the same molecule, the composite z-score was 0.0925 (inactive) in test [14] and -0.0559 in test [20].

For `COc1ccc(OC[C@H]2CN3[C@@H](CC[C@@H](C)[C@@H]3c3ccc(Br)cc3)C(=O)O2)cc1`, the z-score in test [1] was -0.0668; in test [2], 0.0118; in test [3], -0.227; in test [4] it was 0.829; in test [5] it was -1.2; in test [6], -0.057. The z-score is -0.187 (inactive) in test [7]; 0.979 in [8]; 0.381 in [9]; -0.914 (inactive) in [10]; -0.699 in test [11]; -1.63 (inactive) in test [12]. Moreover, the z-score in test [13] is 0.649 (inactive); in [15], -1.52 (inactive); in test [16] it was -0.13 (inactive); in test [17], -1.87 (inactive); in [18], -1.35 (inactive); in [19], -0.134. For the same molecule, the composite z-score in test [14] is 0.217 (inactive); in test [20], -0.129.

As to `CO[C@H]1COC(=O)[C@H](CCSC)NC(=O)CC=C[C@@H](C)[C@H](OC)COC(=O)[C@@H](OCc2ccccc2)C=C[C@@H]1C`, the z-score in [1] is -0.843; in [2], -0.161; in [3], -1.1; in [4] it was -0.0051; in test [5], 0.241; in test [6] it was 0.247. Besides, the z-score in test [7] was -1.75 (inactive); in [8], 0.759; in test [9], -0.491; in test [10] it was 0.886 (inactive); in test [11], 0.81; in [12], -0.41 (inactive). Moreover, the z-score is -0.059 (inactive) in [13]; -1.38 (inactive) in test [15]; -0.208 (inactive) in test [16]; 0.345 (inactive) in test [17]; 0.238 (inactive) in [18]; 0.519 in test [19]. Also, the values for the composite z-score in test [14] and in [20] were -0.611 (inactive) and -0.0965, respectively.

As to `CCOC(=O)[C@H](CC(C)C)NC(=O)CCC1CC(OC(=O)NCCc2ccc(F)cc2)CC2(CCCC(COC(=O)NCc3cccc4ccccc34)O2)O1` (stereo not given in full), the z-score was -0.491 in test [1]; -0.679 in [2]; -2.03 in test [3]; -3.43 in test [4]; -3.14 in [5]; 0.26 in test [6]. Further, the z-score in [7] is -0.0268 (inactive); in [8] it was 0.219; in [9], -1.56; in test [10], 1.15 (inactive); in [11], 0.682; in test [12], -1.9 (inactive). Also, the z-score in test [13] is 1.28 (inactive); in [15] it was 0.168 (inactive); in [16] it was -0.186 (inactive); in test [17] it was 0.424 (inactive); in [18], -0.435 (inactive); in test [19] it was 1.3. The composite z-score was 0.0103 (inactive) in test [14] and -0.0939 in test [20].

Consider `CC(=O)OC[C@H]1O[C@H](CC=NO[C@H](C)c2cn([C@@H]3COC[C@H]3O)nn2)C=C[C@@H]1OC(C)=O`, for which the z-score is 0.674 in test [1]; 0.062 in test [2]; 0.631 in test [3]; 0.621 in test [4]; 0.479 in test [5]; 0.00468 in [6]. The z-score is 1.13 (inactive) in [7]; 0.418 in [8]; -0.466 in test [9]; -0.145 (inactive) in [10]; -0.648 in [11]; -0.199 (inactive) in test [12]. In addition, the z-score in [13] was 0.134 (inactive); in test [15], 0.441 (inactive); in [16], -1.9 (inactive); in test [17], -0.716 (inactive); in [18], -0.743 (inactive); in [19], 0.0142. For the same molecule, the composite z-score in test [14] was -1.64 (inactive); in test [20] it was -0.0447.

For `CCOC(=O)[C@H](Cc1ccccc1)NC(=O)CCC1CC(OC(=O)NCCc2ccc(F)cc2)CC2(CCCC(COC(=O)NCCOc3ccccc3)O2)O1` (stereo not given in full), the z-score in [1] was 0.613; in test [2], -0.156; in [3], 0.141; in test [4], -0.565; in [5], -1.25; in [6], 1.71. Besides, the z-score in test [7] was 0.508 (inactive); in [8] it was -0.218; in test [9] it was -0.123; in [10], 0.264 (inactive); in test [11], 0.121; in test [12], -0.245 (inactive). Besides, the z-score is -0.02 (inactive) in test [13]; 0.651 (inactive) in [15]; 0.408 (inactive) in test [16]; 0.417 (inactive) in test [17]; 0.343 (inactive) in [18]; 0.194 in test [19]. The composite z-score in [14] was -0.189 (inactive); in test [20] it was -0.0166.

Turning to `CCN1C(=O)[C@H]2[C@H]3[C@H](O)[C@H](O)CC(=NNC(=O)OCc4ccccc4)[C@@H]3CC[C@H]2C1=O`, the z-score is -0.0627 in [1]; 0.0682 in test [2]; -0.131 in test [3]; -0.0309 in test [4]; 0.718 in test [5]; -0.653 in test [6]. Further, the z-score in test [7] is -1.19 (inactive); in [8], -0.118; in test [9] it was -0.458; in [10], -0.32 (inactive); in test [11], -0.501; in test [12] it was 0.226 (inactive). The z-score in test [13] is -0.453 (inactive); in test [15], -0.814 (inactive); in test [16], -0.338 (inactive); in test [17], 0.313 (inactive); in [18], 0.0507 (inactive); in test [19], -0.747. Further, the results for the composite z-score in [14] and in test [20] were -0.283 (inactive) and -0.0476, respectively.

Take `CCOC(=O)[C@H](Cc1ccccc1)NC(=O)CCC1CC(OC(=O)NCc2ccc3c(c2)OCO3)CC2(CCCC(COC(=O)NCCOC)O2)O1` (stereo not given in full): the z-score in [1] is 0.58; in test [2], -0.182; in test [3], -0.971; in [4], 1.05; in test [5], -1.56; in test [6], 0.724. Moreover, the z-score in test [7] was -0.844 (inactive); in [8], -0.817; in [9], -1.37; in [10], 0.32 (inactive); in test [11], 0.0491; in test [12], -0.914 (inactive). Also, the z-score in test [13] was 0.808 (inactive); in [15], -0.871 (inactive); in test [16], 0.0059 (inactive); in test [17], -0.477 (inactive); in test [18] it was 0.525 (inactive); in test [19], -0.0023. Also, the composite z-score in test [14] is -2.56 (inactive); in test [20], 0.0374.

The values are drawn from PubChem BioAssay.
